The target in assay [1] is Paired box protein Pax-6 (Homo sapiens) (UniProt P26367). Put plainly: ATG_Pax6_CIS: Attagene CIS-FACTORIAL HepG2 Assay for human Paired Box 6 (PAX6) (AID 2282956). Conditions: HepG2 CIS-FACTORIAL PAX6 reporter transcription, RNA readout; actives raise or lower the signal. A digest of the protocol: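 Values derive from bidirectional curve fitting of reporter mRNA signal relative to DMSO. HepG2 cells bearing transfected cis-regulated MRTUs were exposed for 24 h; transcripts were read by RT-PCR and capillary electrophoresis.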
Paired box protein Pax-6 (Homo sapiens), sequence (P26367 whole entry, looked up): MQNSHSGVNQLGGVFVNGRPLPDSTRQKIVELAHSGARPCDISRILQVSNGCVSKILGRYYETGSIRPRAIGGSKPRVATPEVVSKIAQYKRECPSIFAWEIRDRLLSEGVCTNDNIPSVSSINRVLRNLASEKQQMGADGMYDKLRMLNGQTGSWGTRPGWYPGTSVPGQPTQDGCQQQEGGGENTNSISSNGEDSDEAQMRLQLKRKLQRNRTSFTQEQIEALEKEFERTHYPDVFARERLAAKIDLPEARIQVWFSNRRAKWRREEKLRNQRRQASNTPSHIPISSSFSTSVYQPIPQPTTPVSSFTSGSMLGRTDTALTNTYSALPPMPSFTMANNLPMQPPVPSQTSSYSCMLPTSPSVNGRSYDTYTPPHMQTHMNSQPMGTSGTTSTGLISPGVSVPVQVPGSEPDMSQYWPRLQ

A short description of assay [2]: ATG_PXRE_CIS: Attagene CIS-FACTORIAL HepG2 Assay for human Pregnane X Receptor Element (PXRE) (AID 2282957). Conditions: HepG2 Attagene CIS-FACTORIAL PXRE reporter, mRNA; actives raise or lower the signal. The method in brief:
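After a 24 h chemical incubation, total RNA from transfected HepG2 cells was reverse-transcribed and reporter cDNA amplified, FAM-labeled, HpaI-digested and sized by capillary electrophoresis. DMSO served as baseline for bidirectional curve fitting.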

Assay [3] can be described thus: ATG_PPRE_CIS: Attagene CIS-FACTORIAL HepG2 Assay for human Peroxisome Proliferator-activated Response Element (PPRE) (AID 2282958). Conditions: HepG2 PPRE cis-element reporter, Attagene transcription factor profiling; actives raise or lower the signal. A digest of the protocol: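 Read-out: fluorescent reporter mRNA fragments resolved by capillary electrophoresis after RT-PCR. HepG2 cells carried transiently transfected PPRE-driven cis reporter constructs and were dosed for 24 h; gain or loss of signal fitted relative to DMSO.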

Assay [4] is described as follows: ATG_RORE_CIS: Attagene CIS-FACTORIAL HepG2 Assay for human RAR-related Orphan Receptor Element (RORE) (AID 2282959). The conditions noted are these: HepG2 Attagene cis-factorial RORE reporter, mRNA; actives raise or lower the signal. A digest of the protocol: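 Readout: fluorescent reporter mRNA by RT-PCR plus capillary electrophoresis, 24 h after dosing transfected HepG2 cells. Endogenous transcription factor activity on a cis promoter element is measured. Gain or loss of signal fitted against DMSO.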

For assay [5], the target named is Transcription factor Sp1 (Homo sapiens) (UniProt P08047). Briefly: ATG_Sp1_CIS: Attagene CIS-FACTORIAL HepG2 Assay for human Specificity Protein 1 (Sp1) (AID 2282961). Conditions: HepG2 Sp1 cis-reporter transcription, actives raise or lower the signal. The method in brief: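 Read-out: fluorescence of 6-FAM-labeled, HpaI-digested RT-PCR products separated by capillary electrophoresis. HepG2 cells carried transfected cis-element reporter units and were exposed to chemicals for 24 h; gain or loss of signal fitted relative to DMSO.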
Transcription factor Sp1 (Homo sapiens), sequence (P08047 whole entry, looked up): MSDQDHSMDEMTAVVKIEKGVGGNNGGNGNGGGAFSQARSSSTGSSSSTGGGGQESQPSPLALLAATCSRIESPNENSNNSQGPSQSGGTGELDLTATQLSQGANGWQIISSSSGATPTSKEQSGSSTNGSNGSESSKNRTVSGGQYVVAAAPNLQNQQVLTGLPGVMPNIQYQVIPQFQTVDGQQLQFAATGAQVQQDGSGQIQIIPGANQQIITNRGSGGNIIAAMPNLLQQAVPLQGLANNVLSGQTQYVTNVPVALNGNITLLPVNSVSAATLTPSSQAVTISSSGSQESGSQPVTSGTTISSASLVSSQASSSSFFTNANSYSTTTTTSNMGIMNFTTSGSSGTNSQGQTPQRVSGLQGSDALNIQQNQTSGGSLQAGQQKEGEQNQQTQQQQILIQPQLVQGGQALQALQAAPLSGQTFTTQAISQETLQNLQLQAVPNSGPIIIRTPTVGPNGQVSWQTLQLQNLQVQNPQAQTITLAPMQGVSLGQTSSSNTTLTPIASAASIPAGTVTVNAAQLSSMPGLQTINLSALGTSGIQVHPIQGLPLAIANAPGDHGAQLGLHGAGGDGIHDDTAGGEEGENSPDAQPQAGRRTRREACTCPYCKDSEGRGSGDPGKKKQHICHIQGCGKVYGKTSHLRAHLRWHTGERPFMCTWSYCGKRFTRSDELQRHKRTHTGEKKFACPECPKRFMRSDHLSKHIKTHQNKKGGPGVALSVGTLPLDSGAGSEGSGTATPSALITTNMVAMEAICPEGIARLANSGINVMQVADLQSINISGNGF

The nature of assay [6]: ATG_SREBP_CIS: Attagene CIS-FACTORIAL HepG2 Assay for human Sterol Regulatory Element Binding (SREBP) (AID 2282962). Conditions: HepG2 Attagene cis-factorial SREBP reporter, mRNA; actives raise or lower the signal. The method in brief: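 Values derive from bidirectional curve fitting with DMSO as baseline. The underlying measurement is reporter mRNA from cis-element-regulated units in transiently transfected HepG2, quantified by RT-PCR and capillary electrophoresis after 24 h exposure.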

Assay [7] concerns the target Signal transducer and activator of transcription 3 (Homo sapiens) (UniProt P40763). Briefly: ATG_STAT3_CIS: Attagene CIS-FACTORIAL HepG2 Assay for human Signal Transducer and Activator of Transcription 3 (STAT3) (AID 2282963). The conditions noted are these: HepG2, Attagene cis-factorial STAT3 reporter transcription; actives raise or lower the signal. The method in brief:
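HepG2, MRTU-transfected, 24 h dosing. RNA → RT → PCR → FAM label → HpaI → CE. Bidirectional fit vs DMSO.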

Assay [8] can be described thus: ATG_TA_CIS: Attagene CIS-FACTORIAL HepG2 Assay for human TA Basal Promoter (AID 2282964). Conditions: HepG2 Attagene CIS-factorial TA basal promoter reporter; actives raise or lower the signal. The method in brief: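 Steps: transfect HepG2 with MRTUs; dose 24 h; isolate RNA, DNase-treat, reverse-transcribe; PCR and FAM-label reporter cDNA; digest with HpaI 2h at 37 C; run capillary electrophoresis. Activity fitted both directions against DMSO.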

Assay [9] is described as follows: ATG_TCF_b_cat_CIS: Attagene CIS-FACTORIAL HepG2 Assay for human T-Cell-Factor with beta-catenin (TCF/b-cat) (AID 2282965). Conditions: HepG2 TCF/beta-catenin cis-reporter transcription, actives raise or lower the signal. A digest of the protocol:
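Using capillary electrophoresis as the read-out, labelled reporter cDNA fragments from transiently transfected HepG2 were sized and quantified. Exposure lasted 24 hours; activity in either direction was referenced to DMSO.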

Assay [10] is described as follows: ATG_TAL_CIS: Attagene CIS-FACTORIAL HepG2 Assay for human TAL Basal Promoter (AID 2282966).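 Note: background control endpoint measuring basal TAL promoter reporter mRNA not a specific factor.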 The conditions noted are these: HepG2 Attagene cis-factorial TAL promoter reporter; actives raise or lower the signal. The method in brief:
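Basal-promoter background-control endpoint from a multiplexed HepG2 reporter panel. Cells were exposed 24 h, then reporter mRNA was read by RT-PCR/CE fluorescence and fitted in both directions relative to DMSO.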

A short description of assay [11]: ATG_TGFb_CIS: Attagene CIS-FACTORIAL HepG2 Assay for human Transforming Growth Factor (TGF) (AID 2282967). Conditions: HepG2 Attagene CIS TGFb reporter, mRNA transcription; actives raise or lower the signal. A digest of the protocol:
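Cells were dosed for 24 hours, after which total RNA was reverse-transcribed and reporter sequences amplified, labeled and sized by capillary electrophoresis. Activity was fitted in both directions against DMSO.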

The nature of assay [12]: ATG_VDRE_CIS: Attagene CIS-FACTORIAL HepG2 Assay for human Vitamin D Receptor Element (VDRE) (AID 2282968). Conditions: HepG2 VDRE cis-reporter transcription, actives raise or lower the signal. The method in brief:
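Steps: transfect HepG2 with multiple reporter transcription units; dose chemicals 24 h; isolate RNA; RT-PCR; label with 6-FAM primer extension; HpaI digest; capillary electrophoresis. Curves fitted both directions against DMSO.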

Assay [13] has as its target Estrogen receptor (Homo sapiens) (UniProt P03372). Briefly: ATG_ERa_TRANS: Attagene TRANS-FACTORIAL HepG2 Assay for human Estrogen Receptor alpha (ERa) (AID 2282970; active = hit-call score of the fitted dose curve at least 0.9, where 1 is the maximum). Conditions: HepG2 Attagene TRANS ERa GAL4 reporter, mRNA. The method in brief:
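Gal4-fusion ERa transactivation, measured as reporter transcript level in transiently transfected HepG2 cells. Exposure 24 h; RT-PCR plus capillary electrophoresis with fluorescence detection.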

The target of assay [14] is X-box-binding protein 1 (Homo sapiens) (UniProt P17861). Briefly: ATG_Xbp1_CIS: Attagene CIS-FACTORIAL HepG2 Assay for human X-box Binding Protein 1 (XBP1) (AID 2282972). The conditions noted are these: HepG2 XBP1 cis-element reporter, Attagene multiplex; actives raise or lower the signal. The method in brief: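 Human hepatoma HepG2, cis-element reporter system, 24 h treatment; mRNA quantified by RT-PCR/CE fluorescence; fit relative to DMSO.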
X-box-binding protein 1 (Homo sapiens), sequence (P17861 whole entry, looked up): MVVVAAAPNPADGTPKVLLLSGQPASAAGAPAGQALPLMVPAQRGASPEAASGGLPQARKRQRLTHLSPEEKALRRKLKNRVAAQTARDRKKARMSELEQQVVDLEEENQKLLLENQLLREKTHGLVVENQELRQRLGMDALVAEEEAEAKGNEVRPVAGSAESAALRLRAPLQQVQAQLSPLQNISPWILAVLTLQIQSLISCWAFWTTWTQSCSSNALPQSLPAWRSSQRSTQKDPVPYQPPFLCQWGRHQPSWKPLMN

Assay [15] deals with Nuclear receptor subfamily 1 group I member 3 (Homo sapiens) (UniProt Q14994). Put plainly: ATG_CAR_TRANS: Attagene TRANS-FACTORIAL HepG2 Assay for human Constitutive Androstane Receptor (CAR) (AID 2282969; active = hit-call score of the fitted dose curve at least 0.9, where 1 is the maximum;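 note: activators raise reporter mRNA above DMSO so AC50 marks induction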). Conditions: HepG2 Attagene TRANS-FACTORIAL CAR reporter. The method in brief: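 Steps: transient transfection of HepG2 with multiple GAL4-UAS reporter units; 24 h compound incubation; RNA isolation, RT-PCR, 6-FAM primer extension, HpaI digest; capillary electrophoresis. Gain-of-signal relative to DMSO negative control.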
Nuclear receptor subfamily 1 group I member 3 (Homo sapiens), sequence (Q14994 whole entry, looked up, the tested form may be a part): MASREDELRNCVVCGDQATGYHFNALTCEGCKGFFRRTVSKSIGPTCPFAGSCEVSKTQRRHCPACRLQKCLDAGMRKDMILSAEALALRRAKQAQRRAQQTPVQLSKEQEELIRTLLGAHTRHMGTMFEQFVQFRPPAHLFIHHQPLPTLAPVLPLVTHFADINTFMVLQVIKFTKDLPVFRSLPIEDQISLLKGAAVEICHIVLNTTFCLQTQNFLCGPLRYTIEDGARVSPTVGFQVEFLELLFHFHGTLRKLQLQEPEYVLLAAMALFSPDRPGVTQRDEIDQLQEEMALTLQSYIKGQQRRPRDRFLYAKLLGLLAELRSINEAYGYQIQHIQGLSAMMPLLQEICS

A short description of assay [16]: ATG_Sox_CIS: Attagene CIS-FACTORIAL HepG2 Assay for human SRY-box transcription factor (SOX) (AID 2282960). Conditions: HepG2 Attagene cis-factorial SOX reporter, mRNA; actives raise or lower the signal. The method in brief:
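Read-out: fluorescent RT-PCR products of SOX1-linked reporter transcripts resolved by capillary electrophoresis, fitted bidirectionally against DMSO. Transiently transfected HepG2 cells, 24 h after chemical exposure, endogenous transcription factor activity.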

Assay [17] is described as follows: ATG_M_19_TRANS: Attagene TRANS-FACTORIAL HepG2 Assay for M19 Transcription Factor (Internal Marker) (AID 2282974; active = hit-call score of the fitted dose curve at least 0.9, where 1 is the maximum). The conditions noted are these: HepG2 Attagene TRANS-FACTORIAL M19 internal marker reporter. A digest of the protocol: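 24 h chemical exposure of transiently transfected HepG2 (MRTU library). RNA → oligo(dT) RT → PCR → 6-FAM labelling → HpaI cut → CE fluorescence. Positive-direction fit vs DMSO baseline; background internal-marker readout.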

Assay [18] is described as follows: ATG_GAL4_TRANS: Attagene TRANS-FACTORIAL HepG2 Assay for GAL4 (Internal Marker) (AID 2282976; active = hit-call score of the fitted dose curve at least 0.9, where 1 is the maximum). Conditions: HepG2 Attagene TRANS GAL4 internal marker reporter. The method in brief: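 Background-control readout: GAL4-UAS reporter transcript in transiently transfected HepG2 cells after 24 h compound exposure. Measured by RT-PCR, 6-FAM primer extension, HpaI digest and capillary electrophoresis; gain-of-signal fit versus DMSO.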

In assay [19] the target is Estrogen-related receptor gamma (Homo sapiens) (UniProt P62508). Put plainly: ATG_ERRg_TRANS: Attagene TRANS-FACTORIAL HepG2 Assay for human Estrogen-Related Receptor gamma (ERRg) (AID 2282977; active = hit-call score of the fitted dose curve at least 0.9, where 1 is the maximum;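 note: hits increase reporter signal over DMSO so potencies reflect activators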). The conditions noted are these: HepG2 Attagene TRANS reporter, ERRg transactivation. The method in brief:
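Exogenous NR-Gal4 chimera activity measured as reporter transcript induction after 24 h in transiently transfected HepG2 cells. RNA reverse-transcribed, PCR-amplified, 6-FAM-labelled and resolved by capillary electrophoresis; increase over DMSO baseline.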

Assay [20] has as its target Steroid hormone receptor ERR1 (Homo sapiens) (UniProt P11474). Briefly: ATG_ERRa_TRANS: Attagene TRANS-FACTORIAL HepG2 Assay for human Estrogen-Related Receptor alpha (ERRa) (AID 2282971; active = hit-call score of the fitted dose curve at least 0.9, where 1 is the maximum). Conditions: HepG2 Attagene TRANS reporter, ERRa transactivation. The method in brief:
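HepG2 cells transiently transfected with GAL4-UAS reporter units and chimeric NR-Gal4 constructs; after 24 hour compound incubation, reporter mRNA quantified by RT-PCR, fluorescent labelling and capillary electrophoresis, gain of signal versus DMSO.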

Inconclusive results are not listed. Active and inactive are the calls of the source. Rule for the calls, unless noted: active = hit-call score of the fitted dose curve at least 0.9, where 1 is the maximum; inactive = score below 0.9.

Estrogen-related receptor gamma (Homo sapiens), sequence (P62508 whole entry, looked up, the tested form may be a part): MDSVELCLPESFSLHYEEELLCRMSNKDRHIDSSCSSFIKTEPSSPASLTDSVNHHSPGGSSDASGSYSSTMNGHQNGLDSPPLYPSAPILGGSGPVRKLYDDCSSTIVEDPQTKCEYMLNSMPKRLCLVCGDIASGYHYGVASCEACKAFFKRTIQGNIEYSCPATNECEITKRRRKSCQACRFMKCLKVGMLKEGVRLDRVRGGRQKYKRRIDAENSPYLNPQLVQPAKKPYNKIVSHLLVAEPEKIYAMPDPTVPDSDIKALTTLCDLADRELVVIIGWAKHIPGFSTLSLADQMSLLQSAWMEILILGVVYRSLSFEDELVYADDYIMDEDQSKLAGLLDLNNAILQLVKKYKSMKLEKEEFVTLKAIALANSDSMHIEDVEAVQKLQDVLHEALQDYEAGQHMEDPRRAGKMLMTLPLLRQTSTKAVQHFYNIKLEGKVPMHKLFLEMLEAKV
Estrogen receptor (Homo sapiens), sequence (P03372 whole entry, looked up, the tested form may be a part): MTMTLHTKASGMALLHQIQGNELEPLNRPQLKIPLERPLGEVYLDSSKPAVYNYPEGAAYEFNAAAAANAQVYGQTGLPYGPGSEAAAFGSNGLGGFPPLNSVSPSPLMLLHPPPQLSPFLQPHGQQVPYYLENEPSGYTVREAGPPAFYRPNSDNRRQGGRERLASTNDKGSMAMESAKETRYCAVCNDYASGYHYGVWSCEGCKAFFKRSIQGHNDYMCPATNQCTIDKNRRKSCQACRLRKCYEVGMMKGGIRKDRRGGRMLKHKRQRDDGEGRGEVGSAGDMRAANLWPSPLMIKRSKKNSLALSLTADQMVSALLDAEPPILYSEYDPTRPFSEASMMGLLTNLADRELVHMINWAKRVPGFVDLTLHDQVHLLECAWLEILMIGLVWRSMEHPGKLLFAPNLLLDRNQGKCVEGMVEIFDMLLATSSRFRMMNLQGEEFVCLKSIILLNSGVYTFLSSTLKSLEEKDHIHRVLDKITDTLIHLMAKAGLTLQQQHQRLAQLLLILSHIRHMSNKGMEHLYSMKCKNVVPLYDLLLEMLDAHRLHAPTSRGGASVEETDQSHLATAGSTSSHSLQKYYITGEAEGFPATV
Signal transducer and activator of transcription 3 (Homo sapiens), sequence (P40763 whole entry, looked up): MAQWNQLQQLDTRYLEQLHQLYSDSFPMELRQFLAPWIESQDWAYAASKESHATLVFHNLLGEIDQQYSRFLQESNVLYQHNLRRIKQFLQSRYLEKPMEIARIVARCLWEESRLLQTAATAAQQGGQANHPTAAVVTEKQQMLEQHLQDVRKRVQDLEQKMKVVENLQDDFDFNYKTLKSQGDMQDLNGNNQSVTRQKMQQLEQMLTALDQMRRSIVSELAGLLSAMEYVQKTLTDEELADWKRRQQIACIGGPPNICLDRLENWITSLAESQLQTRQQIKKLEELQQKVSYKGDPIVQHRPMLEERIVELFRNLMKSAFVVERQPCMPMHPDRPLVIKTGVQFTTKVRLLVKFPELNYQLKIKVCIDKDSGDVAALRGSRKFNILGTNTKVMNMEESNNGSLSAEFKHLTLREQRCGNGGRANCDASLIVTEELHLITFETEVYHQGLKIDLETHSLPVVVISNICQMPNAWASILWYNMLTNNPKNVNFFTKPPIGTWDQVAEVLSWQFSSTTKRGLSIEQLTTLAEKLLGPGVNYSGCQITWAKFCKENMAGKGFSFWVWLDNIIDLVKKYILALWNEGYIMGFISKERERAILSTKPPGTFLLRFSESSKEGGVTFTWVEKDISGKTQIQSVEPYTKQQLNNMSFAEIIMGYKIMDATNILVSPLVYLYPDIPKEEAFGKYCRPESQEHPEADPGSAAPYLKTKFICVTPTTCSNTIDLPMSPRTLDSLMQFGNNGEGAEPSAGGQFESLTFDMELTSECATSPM
Steroid hormone receptor ERR1 (Homo sapiens), sequence (P11474 whole entry, looked up, the tested form may be a part): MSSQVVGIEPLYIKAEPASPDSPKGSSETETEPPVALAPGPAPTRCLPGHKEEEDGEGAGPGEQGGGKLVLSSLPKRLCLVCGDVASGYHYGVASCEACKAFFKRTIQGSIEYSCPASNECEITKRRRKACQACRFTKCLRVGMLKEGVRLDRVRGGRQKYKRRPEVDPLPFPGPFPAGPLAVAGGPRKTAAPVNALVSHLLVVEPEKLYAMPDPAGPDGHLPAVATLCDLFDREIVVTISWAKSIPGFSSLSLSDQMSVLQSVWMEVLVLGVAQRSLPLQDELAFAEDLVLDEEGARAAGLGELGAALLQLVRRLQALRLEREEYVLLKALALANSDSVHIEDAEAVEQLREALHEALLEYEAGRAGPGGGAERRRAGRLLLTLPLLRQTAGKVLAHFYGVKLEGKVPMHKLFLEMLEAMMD

Usually AC50 stands for the midpoint of the concentration-response curve, whichever way the signal moves. `C[C@]12CC[C@H]3[C@@H](CCC4=CC(=O)CC[C@@]43C)[C@@H]1CC[C@@H]2C(=O)CO`: the AC50 in [1] was 100 µM (active); in assay [2], 1.7 µM (active); in assay [8], 61 µM (active); in [9], 100 µM (active); in assay [12] it was 5.34 µM (active); in assay [13], 1.78 µM (active). The outcome in [3], in [4], in assay [5], in assay [6], in [7] and in [10] was inactive. The call in assay [11] and in assay [14] was inactive.
Turning to `C[C@H]1C[C@@H]2[C@H]([C@@H](O)C[C@@]3(C)[C@H]2CC[C@]3(O)C(=O)CO)[C@@]2(C)C=CC(=O)C=C12`, the compound was called inactive in assay [1], in [3], in assay [4], in assay [5], in [6] and in assay [7]. Further, the compound was called inactive in assay [8], in assay [9], in assay [10], in assay [11] and in assay [14]. Further, the AC50 in assay [2] is 62.9 µM (active).
Regarding `O=P(c1ccccc1)(c1ccccc1)c1ccccc1`, the compound was classed as inactive in [1], in [3], in assay [4], in [5], in assay [6] and in assay [7]. For the same compound, the call in assay [8], in assay [9], in assay [10], in assay [15], in [13] and in assay [14] was inactive. Also, the AC50 in assay [2] is 5.59 µM (active); in [12], 13.1 µM (active).
As for `CC(=O)Nc1ccc(C)cc1C`, the outcome in [1], in [2], in [3], in assay [4], in [16] and in assay [6] was inactive. The compound was classed as inactive in assay [7], in assay [9], in assay [10], in assay [11], in assay [12] and in [15]. The call in [14], in [17], in assay [18] and in assay [19] was inactive.
For the compound `Clc1cccc(Cl)n1`, the result in [1], in assay [2], in [3], in assay [4], in assay [5] and in assay [7] was inactive. Moreover, the outcome in assay [8], in assay [9], in assay [10], in assay [11], in assay [12] and in [15] was inactive. The compound was called inactive in [13], in [14], in assay [17] and in [19].
For the compound `O=C(Nc1ccccc1)c1cc([N+](=O)[O-])ccc1Cl`, the AC50 is 32.8 µM (active) in assay [1], 2.97 µM (active) in assay [2], 5.47 µM (active) in assay [13] and 4.35 µM (active) in assay [14]. The call in assay [3], in assay [4], in assay [5], in [6], in assay [7] and in assay [8] was inactive. Further, the compound was classed as inactive in assay [9], in assay [10], in [11], in assay [15] and in [19].
As to `OC1C(O)C(O)C(O)C(O)C1O` (stereo not given), the outcome in assay [1], in [2], in assay [3], in assay [4], in [5] and in assay [6] was inactive. For the same compound, the compound was called inactive in [7], in [8], in [9], in [10], in [14] and in assay [18].
On to `N#Cc1ccccc1`, for which the compound was classed as inactive in assay [1], in [2], in assay [3], in assay [16], in assay [5] and in [6]. Besides, the compound was classed as inactive in [7], in assay [8], in assay [9], in assay [10], in [11] and in assay [12]. For the same compound, the compound was classed as inactive in assay [20], in [14], in assay [18] and in assay [19].

For the origin of these results see PubChem BioAssay (EPA / NIEHS).
